# RTF Ca sens act: cardiac RTF calcium sensitization | activation, % at 7.2 µM | IANBD-labeled TnC RTF fluorescence at EC20 calcium; 0% EC20 calcium, 100% full calcium | P19429+P45379 | 340,000 compounds, 0.24% hits | AID 493008;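 active = activation above the mean over all tested compounds plus 3 SD, cut at about 30% in these data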;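 note: rise in fluorescence read as greater calcium sensitivity of cardiac thin filaments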
# CRFBP-R2 agonist: CRF-BP/CRF-R2 complex agonism. AID 588473. HEK293 CRF-R2/CRF-BP, calcium dye fluorescence (FLIPR); percent of saturating CRF peptide response. activation, % at 13.2 µM. 350,000 compounds, 0.46% hits;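 active = activation of at least 50%, plus an integration ratio under a set limit after plate pattern correction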;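 note: plate controls were neutral control wells without compound for no effect and CRF at EC100 for full effect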
# CRFR2-BP antag: antagonists of CRF-binding protein/CRF-R2 receptor complex; HEK293 CRF-R2/CRF-BP, CRF-induced calcium fluorescence; inhibition, % at 11.8 µM; 350,000 compounds, 0.59% hits;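 active = inhibition of the ligand-induced calcium signal above about 50% at the single tested concentration, limit read from the data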
# IDE cell inh: inhibits human insulin-degrading enzyme in HEK cells; FAbetaB cleavage, fluorescence polarization; inhibition, % at 5.59 µM; 320,000 compounds, 0.41% hits; AID 434962;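 active = percent inhibition above the average of all tested compounds plus 3 SD, set per screening campaign, cut at about 16% in these data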;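 note: IDE supplied by intact live HEK cells; FP after avidin binding of uncleaved biotin substrate so inhibition keeps polarization high; 0% = DMSO wells and 100% = 60 µM reference IDE inhibitor Ii1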
# Target sequence (P14735 whole entry, looked up): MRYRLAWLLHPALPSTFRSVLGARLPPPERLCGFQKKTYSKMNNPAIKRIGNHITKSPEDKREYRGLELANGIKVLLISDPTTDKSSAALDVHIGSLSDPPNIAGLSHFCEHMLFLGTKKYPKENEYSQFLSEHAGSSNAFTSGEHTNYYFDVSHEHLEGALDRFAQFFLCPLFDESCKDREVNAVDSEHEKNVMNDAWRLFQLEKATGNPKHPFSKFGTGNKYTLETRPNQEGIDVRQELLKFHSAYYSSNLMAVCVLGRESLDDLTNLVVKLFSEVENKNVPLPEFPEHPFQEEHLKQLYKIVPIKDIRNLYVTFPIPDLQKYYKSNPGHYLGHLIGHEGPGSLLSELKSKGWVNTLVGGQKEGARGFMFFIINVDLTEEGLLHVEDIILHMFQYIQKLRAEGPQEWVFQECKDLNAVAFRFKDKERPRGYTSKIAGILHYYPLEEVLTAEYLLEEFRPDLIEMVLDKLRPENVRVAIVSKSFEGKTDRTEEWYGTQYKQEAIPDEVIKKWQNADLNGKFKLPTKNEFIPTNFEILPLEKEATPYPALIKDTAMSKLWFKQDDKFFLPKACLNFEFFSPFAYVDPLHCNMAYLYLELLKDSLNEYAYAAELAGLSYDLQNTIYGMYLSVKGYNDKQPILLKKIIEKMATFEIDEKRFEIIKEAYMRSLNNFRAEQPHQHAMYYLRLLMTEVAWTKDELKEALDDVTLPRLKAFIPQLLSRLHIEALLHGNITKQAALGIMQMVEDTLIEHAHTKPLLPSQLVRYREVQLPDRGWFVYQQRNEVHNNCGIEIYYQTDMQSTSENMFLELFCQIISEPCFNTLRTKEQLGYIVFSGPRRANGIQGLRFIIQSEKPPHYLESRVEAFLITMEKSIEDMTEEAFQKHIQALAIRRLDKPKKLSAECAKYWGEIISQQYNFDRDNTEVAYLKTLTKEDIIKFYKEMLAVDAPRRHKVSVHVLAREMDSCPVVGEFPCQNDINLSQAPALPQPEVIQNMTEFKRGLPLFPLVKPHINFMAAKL
# IDE act: boosts human insulin-degrading enzyme activity in HEK cells. P14735. FAbeta-B cleavage, fluorescence polarization; 0% vehicle, 100% cell-free pure enzyme wells. activation, % at 5.96 µM. 340,000 compounds, 0.073% hits. AID 493087;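 active = activation above the mean of all tested compounds plus 3 SD, set per screening campaign, cut at about 17% in these data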
# Cardiac RTF inh: cardiac RTF calcium desensitization; P19429+P45379; 340,000 compounds, 0.12% hits; IANBD-labeled cardiac RTF, Ca2+ fluorescence; inhibition, % at 7.15 µM;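 active = inhibition above the mean inhibition of all tested compounds plus 3 SD, cut at about 17% in these data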;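 note: assay run at fixed EC70 calcium of 1.6 mM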
# An asterisk follows results filed as active; · = no result given. Only some compounds are listed: those with a hit (about 1.5% of all), similar ones and a draw of the others.
SMILES,RTF Ca sens act,CRFBP-R2 agonist,CRFR2-BP antag,IDE cell inh,IDE act,Cardiac RTF inh
CCn1cc(S(=O)(=O)NCc2ccc(OC)cc2)cn1,-2,1,-1,-4,3,-4
CN(c1ccccc1)S(=O)(=O)c1ccc(Cl)c(C(=O)Nc2ccccc2N2CCOCC2)c1,-7,2,10,·,2,1
Cc1ccc(NC(=S)NC(=O)c2ccc(-c3ccc(Cl)cc3)o2)c(O)c1,0,0,-10,-4,3,7
COc1ccc(NC(=O)C2CCCN(c3nn4c(=O)cc(C)nc4s3)C2)c(OC)c1 (centres undefined),-2,-2,-1,11,-3,-9
CC(C)(CNC(=O)c1cc(Cl)c(O)c(Cl)c1)N1CCCCC1,-8,-3,55*,1,6,-4
Cc1c2cnn(CC(=O)NC3CCCC3)c(=O)c2c(C)n1Cc1ccccc1,0,-1,111*,6,1,4
Cc1nn(C)c(C)c1NC(=S)Nc1ccc(S(=O)(=O)Nc2ncccn2)cc1,-4,-1,-2,2,3,-1
CCOCCn1c(SCC(=O)OCc2ccccc2)nc2c1c(=O)[nH]c(=O)n2C,2,56*,-44,-1,-1,-8
CC(=O)c1c(C)[nH]c(C(=O)CN2C(=O)NC(C)(c3ccc(C)cc3)C2=O)c1C (centres undefined),4,77*,-77,-2,3,-5
CCOc1ccc(NC(=O)/C(C#N)=C/c2ccc(N3CCCC3)c(C)c2)cc1,67*,119*,-135,4,-9,-51
Cc1ccc(NC(=O)c2ccco2)nc1,5,-1,9,·,-3,-1
Cc1ccc(-c2nnnn2-c2ccccc2C(=O)O)cc1,3,0,11,0,3,0
O=C(COc1ccc2c3c(c(=O)oc2c1)CCCC3)NCc1ccccn1,-2,-2,-6,-5,1,-5
COc1ccc(S(=O)(=O)Nc2nc3ccccc3nc2NCC2CCCO2)cc1 (centres undefined),-4,-1,113*,3,7,2
Cc1nn(C)c(Cl)c1NC(=O)OCc1ccc(Cl)cc1Cl,-11,0,52*,1,-4,-7
CC(C)CC(=O)/C=C/n1c(=S)oc2ccccc21,2,-1,3,2,-4,1
COc1ccc(N(CC(=O)NCCSc2ccccn2)S(=O)(=O)c2ccccc2)cc1OC,2,0,-10,2,-1,-15
Cc1cc(C(=O)N2CCN(S(=O)(=O)c3ccc(C)c(C)c3)CC2)no1,-4,0,12,·,4,8
O=c1c([N+](=O)[O-])c(NC2CCCCC2)c2ccccc2n1-c1ccccc1,12,-4,57*,0,1,-2
CC1CC(C#N)N(N(C)C)C1=C(C#N)C#N (centres undefined),1,-1,4,6,3,-18
Cc1ccc2nc(/C(C#N)=C\c3ccc([N+](=O)[O-])o3)[nH]c2c1,-2,55*,-98,11,-5,-4
CCCCC(=O)NC(=S)NNC(=O)c1ccc(Cl)cc1Cl,1,111*,37,·,7,-4
CC(=NNC(=O)c1ccncc1)c1ccccc1Cl,0,-3,1,·,1,-8
c1ccc2c(c1)CCN(c1ncnc3nc[nH]c13)C2,2,11,-20,-3,-5,-4
O=C(Nc1nnc(-c2ccccc2)o1)c1cc(Cl)sc1Cl,1,188*,37,4,-1,-1
SMILES,RTF Ca sens act,CRFBP-R2 agonist,CRFR2-BP antag,IDE cell inh,IDE act,Cardiac RTF inh
CC1=CC(=C(C#N)c2nc3ccccc3s2)C=C(C)N1CC1CCCO1 (centres undefined),7,64*,-26,7,-4,3
O=[n+]1c2c(n([O-])c3cc(F)c(N4CCCC4)cc31)CCCC2,79*,55*,-20,-5,1,-84
CCN1/C(=C/c2ccc3cccc(C)c3[n+]2CC)Sc2ccccc21,14,205*,-297,53*,-63,-68
Cn1c(CN2CCCCC2)nc2cc(NS(=O)(=O)c3ccc(Cl)cc3)ccc21,5,86*,-73,2,4,-8
COc1ccc(C(=O)Nc2ccc3c(c2)OCO3)cc1S(=O)(=O)N1CCOCC1,·,-1,-1,·,·,·
CCOc1ccc(C(=O)NNC(=O)CCNC(=O)c2ccc(Br)cc2)cc1OC,-5,-1,-4,-5,1,-6
CCCN(Cc1nnc(-c2ccccc2Cl)o1)C(=O)c1oc2ccccc2c1C,1,2,20,7,-2,2
Cc1noc(C)c1C(=O)N(C)CC(=O)Nc1ccc(F)c(F)c1F,1,1,10,2,3,2
CCSc1nnc(NC(=O)CSc2nc3c(c(=O)n2C)SC(C)C3)s1 (centres undefined),-2,0,6,11,-15,-9
O=C(Nc1cccc2ccccc12)N1CC=CCC1,4,0,88*,7,1,-16
O=C1c2ccccc2-c2onc3ccc(Oc4ccccc4)c1c23,31*,18,-66,9,-17,-56
Oc1c(N=Nc2ccccc2)sc2ccccc12,0,-1,-2,-2,0,2
CC#CCCCC(=O)Nc1ccccc1C(=O)O,4,0,63*,2,4,-7
CCN(CC)c1ccc(/C=C/c2cccc[n+]2C)c(OC)c1,75*,55*,-90,28*,-36,-96
O=C(NCc1cccc(C(F)(F)F)c1)c1cccc2c1C(=O)c1ccc(N3CCC(Cc4ccccc4)CC3)cc1S2(=O)=O,95*,67*,-49,2,-1,-194
O=c1oc2c(CN3CCCCC3)c(O)ccc2cc1-c1nc2ccccc2[nH]1,20,97*,-71,·,-25,-49
Cc1cccn2c(=O)c(/C=C3\SC(=S)NC3=O)c(NCCCN3CCOCC3)nc12,18,40,-46,14,-9,-27
O=c1oc2c(O)cccc2cc1-c1nc2ccccc2[nH]1,153*,184*,-105,·,61*,-283
O=c1c2ccccc2nc2n1C(CBr)CN2 (centres undefined),6,-1,65*,-3,-3,-5
Cc1nn(-c2ccccc2)c(Cl)c1C(=O)OCC(=O)N(C)c1c(N)n(Cc2ccccc2)c(=O)[nH]c1=O,-2,1,-3,7,-4,-10
CCOc1ccc(S(=O)(=O)Nc2cccnc2)cc1,-1,-1,53*,1,-1,-6
